uPA generation: inhibitors of cell surface uPA generation; hit rate 0.31% among 330,000; cell surface uPA generation assay, qHTS; AID 540303; Potency, µM (highest dose often 38.3 µM), for the others: at the top dose activity change, negative = inhibition, usual class: inhibitors; active = well fitted inhibition curve with a large enough effect; inconclusive = small, poorly fitted or top-dose-only effect; inactive = no such curve, though single readings can be large or run the other way; tested in mouse RAW 264.7 cells; also: potency is read from the fitted curve at half-maximal effect; % is scaled to controls: 0 for no effect and ±100 for the full control effect; nearly all actives have a fitted effect of over 55% in size
Vif-APOBEC3F blk: Vif-A3F binding inhibition. Potency, µM (highest dose often 46.1 µM), for the others: at the top dose activity, negative = active. hit rate 0.2% among 390,000. HeLa A3F-eYFP + Vif (tagged APOBEC3F with the HIV-1 protein that degrades it), YFP fluorescence increase. AID 602313; also: potency is read from the fitted curve at half-maximal effect; % of control where 0% means no effect; nearly all actives have a fitted effect of over 65% in size
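HeLa cells stably expressing Vif plus C-terminally eYFP-tagged A3F were seeded, incubated overnight at 37 deg C, dosed with compound, incubated overnight again at 37 deg C. Yellow fluorescence (Ex 488/Em 500-530) reported blocked Vif-mediated A3F-eYFP degradation.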
MBNL1 CUG block: blocks human MBNL1 binding to CUG repeat RNA; TR-FRET MBNL1-His/biotin-(CUG)12 binding, 665/545 ratio; Potency, µM (doses to about 57.5 µM), for inactives: top-dose activity change, negative = inhibition, actives largely listed as inhibitors; hit rate 0.036% among 280,000; AID 2675; active = well fitted inhibition curve with a large enough effect in the signal ratio, with a control signal flat, not every such curve was filed as active; inconclusive = small, poorly fitted or top-dose-only effect, or effect the other way, or a change in a side signal; inactive = no such curve, though single readings can be large or run the other way; the % refers to the signal ratio; also: potency is read from the fitted curve at half-maximal effect; % is scaled to controls: 0 for no effect and ±100 for the full control effect
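TR-FRET readout: Ex 340 nm, 665/545 nm emission ratio, normalized to buffer-only (basal) and MBNL1-(CUG)12 controls. Complex of MBNL1-His with Biotin-(CUG)12, compounds 92 nM–58 uM, incubated 60 min at room temperature.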
Vif-A3G inh: inhibitors of Vif-APOBEC3G interaction. HeLa A3G-eYFP + Vif (tagged APOBEC3G with the HIV-1 protein that degrades it), YFP fluorescence, overnight. Q9HC16. hit rate 0.076% among 410,000. Potency, µM (series often up to 46.1 µM), for the others: at the top dose activity, negative = active, hits mostly inhibitors; also: potency is read from the fitted curve at half-maximal effect; % is scaled to controls: 0 for no effect and ±100 for the full control effect; nearly all actives have a fitted effect of over 60% in size
Target sequence (Q9HC16 whole entry, looked up): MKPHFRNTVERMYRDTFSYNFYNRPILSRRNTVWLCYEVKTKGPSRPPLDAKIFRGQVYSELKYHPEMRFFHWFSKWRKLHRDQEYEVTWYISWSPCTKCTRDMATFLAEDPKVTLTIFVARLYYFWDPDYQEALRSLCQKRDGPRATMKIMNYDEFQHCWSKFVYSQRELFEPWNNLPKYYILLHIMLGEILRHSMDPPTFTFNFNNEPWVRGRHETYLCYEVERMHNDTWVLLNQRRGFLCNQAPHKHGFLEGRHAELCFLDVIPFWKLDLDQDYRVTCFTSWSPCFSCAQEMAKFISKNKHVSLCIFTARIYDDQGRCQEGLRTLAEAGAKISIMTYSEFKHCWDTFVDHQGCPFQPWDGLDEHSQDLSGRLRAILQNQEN
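Read-out is eYFP fluorescence (Ex 488/Em 500-530) from Vif-expressing HeLa A3G-eYFP cells; more signal means A3G escaped Vif-mediated degradation. Cells plated overnight, compound pinned in, incubated overnight at 37 deg C.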
BCR signal inh: chronic active BCR signaling inhibition; Potency, µM (doses to about 46.1 µM), for the others: at the highest dose activity change, negative = inhibition, most hits filed as inhibitors; hit rate 0.05% among 340,000; ABC-DLBCL IkBa-CBG/CBR reporter, luminescence ratio, 4 h; AID 493014; active = well fitted inhibition curve with a large enough effect in the signal ratio, with a control signal flat, not every such curve was filed as active; inconclusive = small, poorly fitted or top-dose-only effect, or effect the other way, or a change in a side signal; the % refers to the signal ratio;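 also: potency is read from the fitted curve at half-maximal effect; plate controls were basal doxycycline-induced cells for no effect and cells given 10 µM MG132 for full effect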
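TMD8 human ABC-DLBCL cells with doxycycline-inducible IκBα–green luciferase fusion and unfused red luciferase, in 0.5% FBS medium; compounds up to 46 uM, 4 h at 37C. Green/red luminescence ratio, filter-overlap corrected, fitted to concentration-response curves.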
TCR act: activates T cell receptor signaling | primary human leukocytes, anti-CD3, IL-2 HTRF, 48 h | Potency, µM (series often up to 9.22 µM), without a hit: top-dose activation of IL-2 secretion, usual class: activators | 330,000 tested, under 10 active | AID 504894; also: % of control where 0% means no effect
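Primary human leukocytes receive a-CD3 beads and test compound and are incubated 48 hr. Secreted IL-2 is then assayed by HTRF, measuring 665nm acceptor emission after 320nm excitation of the europium donor.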
Numbers without * were called inactive; ? = inconclusive; · = no result shown; [ ] = another dose, or the depositor's remark. Hits are enriched below; roughly 0.54% of the tested compounds scored in any of these assays. Unless noted, calls follow the shape of the dose curve; as a rule, active = well fitted curve in the direction sought with a large enough effect; inconclusive = small, poorly fitted or top-dose-only effect, or another doubt; inactive = no such curve, though single readings can be large; an effect the other way counts as inactive or inconclusive.

SMILES | uPA generation | Vif-APOBEC3F blk | MBNL1 CUG block | Vif-A3G inh | BCR signal inh | TCR act
Cn1cc(CN2CCCC(C(=O)Nc3ccc(-c4cccc(F)c4)cc3)C2)cn1 (stereo not given) | 8.91µM* | 4.6% | -9.7% | ? | 0.8% | -2.8%
COc1ccc2nc(NC(=S)NC(=O)c3ccco3)sc2c1 | ? | 10µM* | ? | 0.5% | ? | 1.8%
Cc1ccc2nc(/C(C#N)=C/c3ccc(-c4ccccc4C(=O)O)o3)[nH]c2c1 | -23.4% | 11.2µM* | ? | ? | ? | 1.7%
Brc1ccccc1C1CC(c2ccccc2)=Nc2ccccc2N1 (stereo not given) | -16.1% | ? | 7.2% | -8.7% | ? | -1.5%[46.1 µM]
CC(=O)OCc1cnc(C)c2oc(=O)c(C(=O)Nc3ccc(F)cc3C)cc12 | · | -7.1% | · | -2.5% | · | ·
CCOc1ccc(Br)cc1C1=NN(C(C)=O)C(c2ccc([N+](=O)[O-])s2)O1 (stereo not given) | 6.31µM* | ? | ? | -29.1% | ? | 5.5%
COc1cc(/C=C2\C=Cc3ccccc32)cc(OC)c1OC | · | · | · | -6.5% | · | ·
O=C(CCN1C(=O)/C(=C/c2ccccc2Cl)SC1=S)NC1C=CS(=O)(=O)C1 (stereo not given) | 7.94µM* | 7.5% | ? | -17.9% | ? | 6.6%
CCOC(=O)c1c(NC(=O)CSc2ncccn2)sc2c1CC(C)(C)NC2(C)C | -11.7% | 2.0% | -9.9% | 0.8% | 1.8% | 1.7%
O=C(Nc1cccn(Cc2cccc(F)c2)c1=O)NC1CCCCC1 | -13.3% | 5.3% | -0.7% | -0.7% | ? | -2.7%
N#CC1=C(S)N(c2ccccc2)C(c2ccc(-c3cccc(Cl)c3)o2)NC1=O (stereo not given) | 14.5% | 7.08µM* | ? | -5.9% | ? | -7.2%[46.1 µM]
Nc1c(C(=O)Nc2ccccc2F)sc2nc(-c3ccco3)ccc12 | -3.0% | 22.4µM* | 31.0% | ? | ? | ·
O=C(C[N+]12CN3CN(CN(C3)C1)C2)c1ccc(Br)cc1 | · | · | · | -3.8% | · | ·
Oc1cc2cc(-c3csc(-c4ccc(F)cc4)n3)ccc2[nH]1 | · | · | · | 3.7% | · | ·
CCOC(=O)c1cnc(Nc2nc3ccccc3o2)nc1CSC(=S)N(CC)CC | -5.2% | -7.9% | -8.0% | -2.7% | 0.58µM* | -2.3%[46.1 µM]
COc1ccc(C2NN=C(c3c[nH]c4ccccc34)C2O)cc1 (stereo not given) | -2.3% | 22.4µM* | -5.2% | ? | -0.2% | -12.7%
CC(C)(C)/C(O)=C/c1nc2ccccc2oc1=O | -17.0% | -0.2% | -13.9% | -8.4% | -0.8% | 0.3%
COc1ccc(NC(=O)c2sc3nc4c(cc3c2N)CN(Cc2ccccc2)CC4)c(OC)c1 | · | 11.2µM* | · | ? | · | ·
Cc1cc(N(C)C)ccc1/C=C/c1ccnc2ccccc12 | · | · | · | -1.0% | · | ·
Cc1cc(=O)[nH]c2ccc(O)cc12 | · | · | · | -4.3% | · | ·
O=c1c2ccccc2sc2ccc(C#CC3(O)CCCCC3)cc12 | 2.51µM* | 1.2% | · | 2.9% | · | -6.3%
COc1ccccc1/C=c1/[nH]c(=O)/c(=C\c2ccccc2OC)[nH]c1=O | · | · | · | -4.1% | · | ·
O=C(Cn1nnc(-c2ccc(N3CCOCC3)cc2)n1)OC1CCCCC1 | 1.1% | -1.4% | 2.8% | -1.4% | 0.6% | -4.1%
Cc1ccc(NCC(=O)N=Nc2c(O)[nH]c3ccc([N+](=O)[O-])cc23)cc1 | 0.8% | ? | · | -7.1% | 19.9% | 1.6%
CCN(CC)c1ccccc1/C=C/[n+]1ccc(CCCCI)c2ccccc21 | · | · | · | -5.7% | · | ·
SMILES | uPA generation | Vif-APOBEC3F blk | MBNL1 CUG block | Vif-A3G inh | BCR signal inh | TCR act
Cc1cc(C)cc(NC(=O)Cn2cc(C(=O)C3CCCCC3)c3ccccc32)c1 | · | 7.08µM* | · | ? | · | ·
CC(Sc1nnc(-c2ccccc2)n1C)C(=O)NCc1ccco1 (stereo not given) | · | · | · | 2.4% | · | ·
COC(=O)Cn1c(C)c(/C=C/c2cc[n+](C)cc2)c2ccccc21 | 0.2% | 11.2µM* | ? | ? | 1.3% | 8.0%
COc1ccc(OC)c2c(C)ccnc12 | · | · | · | -3.5% | · | ·
Cc1c([N+](=O)[O-])cnc2ccccc12 | · | · | · | -3.3% | · | ·
Cc1ccc2oc(-c3ccc(NC(=O)COc4ccccc4)cc3O)nc2c1 | · | · | · | 1.5% | · | ·
Clc1ccc(/C=N/NC2=Nc3cccc4cccc2c34)cc1 | 5.4% | 12.6µM* | -0.2% | ? | ? | -0.8%[46.1 µM]
Cc1cc(N(C)C)c(C)cc1/C=C/c1ccnc2ccccc12 | · | · | · | 14.1µM* | · | ·
NC(=O)COc1ccccc1C(=O)Nc1ccccc1 | · | · | · | 1.3% | · | ·
O=c1oc2ccc(Cl)cc2nc1/C=C(\O)c1ccco1 | ? | 1.2% | 2.5% | ? | ? | 3.2%
CCCSc1ncc(Cl)c(C(=O)Nc2sc3c(c2C(N)=O)CCCC3)n1 | · | · | · | 7.08µM* | · | ·

Source: PubChem (National Center for Advancing Translational Sciences (NCATS))
